# A selection: hits, their analogues and other compounds. The true share with any hit is near 15%.
# Pf growth 48h: P. falciparum growth inhibition at 48 hours (one generation). 5.9% of 310,000 active. P. falciparum luciferase growth in erythrocytes, 48 h. Potency, µM (series often up to 28.7 µM), for the others: at the top dose activity change, negative = inhibition, usual class: inhibitors; note: potency is the fitted concentration of half-maximal effect; % is set by controls: 0 for no effect and ±100 for the full control effect
#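 Here the parasites carry a stable luciferase gene and grow inside erythrocytes in Albumax-based RPMI medium with compound for one erythrocytic cycle. Activity is scored as loss of luminescent signal.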
# Pf growth 96h: P. falciparum growth inhibition at 96 hours. P. falciparum luciferase reporter growth, 96 h. Potency, µM (series often up to 28.7 µM), without a hit: top-dose activity change, negative = inhibition, actives largely listed as inhibitors. 6.9% of 320,000 active. AID 504834; note: potency is the fitted concentration of half-maximal effect; % is set by controls: 0 for no effect and ±100 for the full control effect
#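 Parasite growth measured via integrated firefly luciferase reporter in P. falciparum. Infected erythrocytes at 2% hematocrit, 0.05% parasitemia final were treated 96 hours at 37 C under 5% CO2, and luminescence was read.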
# SARS PLpro yeast: SARS-CoV PLP inhibition in yeast | S. cerevisiae expressing SARS-CoV PLpro, growth rescue | Potency, µM (titrated, usually from 32.9 µM), inactives show top-dose activity, positive = growth rescue, hits mostly activators | 0.19% of 330,000 active; calls by dose curve; note: potency is the fitted concentration of half-maximal effect; 0% is about no effect; nearly all actives have a fitted effect of over 55% in size
# HCMV inh: human cytomegalovirus inhibition | HFF cells, HCMV-luciferase reporter, 72 h; hits give low values | activity change, negative = inhibition, % at 57.5 µM | 4.5% of 410,000 active | AID 1259415; in the data active = activity change below about -60%; inconclusive = no clear call, values can overlap the other calls; inactive = above about -39%; note: % is set by controls: 0 for no effect and ±100 for the full control effect
#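 Two compound doses tested in HFFs infected with HCMV-luciferase, MOI 1 PFU/cell, 72 h at 37C. Lysate luminescence read with OneGlo; data normalized against buffer-only and 10uM Salinomycin inhibitor controls.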
# HCV inhibitor: HCV inhibition; Huh7.5.1 HCVcc-Cre infection, luciferase reporter, 44 h; Potency, µM (top dose mostly 41.8 µM), inactives show top-dose activity change, negative = inhibition, actives largely listed as inhibitors; 3.4% of 340,000 active; note: potency is the fitted concentration of half-maximal effect; % is set by controls: 0 for no effect and ±100 for the full control effect
#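 Infectious HCV cell culture screen: compound-treated cells (1,000/well, pre-plated 4 h) are infected with HCVcc-Cre at roughly 0.5 moi and grown 44 h. Infection is quantified by luciferase signal after 15 min substrate incubation at room temperature.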
# Sm TGR inh: inhibitors of Schistosoma mansoni thioredoxin glutathione reductase. Q962Y6. purified TGR, DTNB reduction, TNB absorbance 405 nm. Potency, µM (titrated, usually from 114 µM), without a hit: at the highest dose activity change, negative = inhibition, most hits filed as inhibitors. 3% of 360,000 active. AID 485364; note: potency is the fitted concentration of half-maximal effect; % is set by controls: 0 for no effect and ±100 for the full control effect; nearly all actives have a fitted effect of over 60% in size
#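 First, TGR (20 nM dispensed) and NADPH were mixed with compound. Second, a 15 min room-temperature incubation followed. Third, further NADPH and then DTNB were added to start the reaction. Finally, TNB absorbance was monitored kinetically.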
# Active calls of the source: *; u = inconclusive; x = no result given; + = active, no number; ! = a repeat was not active; [ ] = dose if it differs, or a comment. Unless noted, calls come from the whole dose curve; as a rule, active = well fitted curve in the direction sought with a large enough effect; inconclusive = small, poorly fitted or top-dose-only effect, or another doubt; inactive = no such curve, though single readings can be large; an effect the other way counts as inactive or inconclusive.
SMILES,Pf growth 48h,Pf growth 96h,SARS PLpro yeast,HCMV inh,HCV inhibitor,Sm TGR inh
CCCS(=O)(=O)N1CC(=O)N(c2ccc(Cl)cc2C)C(C)(C(=O)NC2CCCC2)C1 (centres undefined),x,x,x,0,x,-9%
COc1ccc(N2C(=O)c3ccc(C(=O)Nc4ccc(NC(C)=O)cc4)cc3C2=O)cc1,u,-4%,1%,-8,19%,0%
O=C(COC(=O)c1ccc(S(=O)(=O)C(F)F)cc1)Nc1ccccc1C(=O)NC1CC1,12%,-11%,8%,75,-10%,-4%
Cc1ccc(S(=O)(=O)Nc2ncccn2)cc1,0%,-7%,2%,-7,12%,-14%
CC1CCCCC1NC(=O)Cn1c(=O)oc2cc(S(=O)(=O)N3CCCC3)ccc21 (centres undefined),-8%,10µM*,-1%,1,-19%,-11%
CCOCCn1c(CN2CCN(c3ccc(F)cc3)CC2)nc2c1c(=O)n(C)c(=O)n2C,x,7.4µM*,-3%,u,u,0%[11.4 µM]
O=[N+]([O-])c1ccc(Sc2cccc3cccnc23)c2cccnc12,u,u,0%,-101*,10µM*,1%
CCCOc1ccc(CC2CCC(=O)NC2=O)cc1 (centres undefined),-7%,-18%,-33%,-69*,8%,-24%
C=Cc1ccc(Cn2c(C)c(C(=O)NCCC#N)sc2=O)cc1,x,x,x,-16,x,x
N#Cc1cc(C#N)c(N2CCN(c3cccc(Cl)n3)CC2)nc1N,3.7µM*,1.7µM*,u,50,11µM*,10%
CCc1ccc(N2C(=O)CN(Cc3ccccc3)C2=S)cc1,u,25%,-5%,5,-4%,20%
COc1ccc(C(=O)CCC(=O)O)c2ccccc12,0%,-13%,x,x,x,x
CC(CNC(=O)c1ccc2c(c1)OCO2)c1ccc([N+](=O)[O-])cc1 (centres undefined),-26%,10%,-1%,-63*,-12%,-6%
c1ccc2c(c1)oc1c(-c3cccc4nccn34)cccc12,x,x,x,10,x,x
O=C1c2sc3nc4n(c(=O)c3c2CCC1Br)CCCCC4 (centres undefined),u,9.3µM*,-15%,59,11%,u
CCC(=O)Nc1ccc(OCC2CCCO2)cc1 (centres undefined),41%,12µM*,u,-10,6%,0%
Cc1nc(SCC(=O)Nc2nccs2)c(C#N)c(C)c1C,114%,43%,0%,-69*,0%,-7%
Cc1ccc(S(=O)(=O)c2cc3cc(Br)ccc3oc2=O)cc1,35%,1.7µM*,13%,-40,42%,-9%
COc1cccc(-n2c(SCC(=O)Nc3nc4ccccc4s3)nc3ccccc3c2=O)c1,u,u,1%,0,-5%,-3%
CCCCn1c(CN(Cc2ccccc2)Cc2ccccc2)nc2c1c(=O)n(C)c(=O)n2C,x,x,x,5,11%,x
CCOc1cc(CNc2ccc(O)cc2)ccc1OCc1ccc(Cl)cc1,x,x,x,-21,x,45µM*
COc1cc(C(N)=O)cc(Cl)c1OCc1ccccc1,10%,6%,0%,25,-6%,4%
COC(=O)c1ccc(NC(=O)CSc2nnc(COc3ccc4c(c3)CCCC4)o2)cc1,-7%,1.9µM*,-5%,7,17%,1%
COC(=O)C(NC(=O)CSc1nc(N)cc(=O)[nH]1)c1ccccc1 (centres undefined),27%,17%,0%,-10,6%,1%
COC(=O)c1sc(NC(=O)C2c3ccccc3Oc3ccccc32)c(C(=O)OC)c1C,1.7µM*,10µM*,2%,-20,u,13%
SMILES,Pf growth 48h,Pf growth 96h,SARS PLpro yeast,HCMV inh,HCV inhibitor,Sm TGR inh
CC1CCN(C(=O)CN2c3ccc(Br)cc3-c3ccccc3S2(=O)=O)CC1,x,x,x,27,x,3%
O=C(CCNS(=O)(=O)c1ccc2[nH]c(=O)oc2c1)NCc1ccccc1,7%,12µM*,3%,-19,15%,8%
CSc1nc(NCCOC(C)=O)c(C#N)c(-c2ccc(C(C)(C)C)cc2)n1,x,x,x,-20,x,-11%
Cc1cccc(N=C2NC(=O)/C(=C/c3cccnc3)S2)c1C,13µM*,u,1%,u,15%,14%
CN1CCN(C(=O)C2=C[C@@H](c3ccc4c(c3)OCO4)C[C@@H](OCc3ccc(CO)cc3)O2)CC1,-12%,-16%,0%,u,-7%,-1%
NC1=C(Br)C(=O)c2ccccc2C1=O,2.6µM*,1µM*,-6%,-86*,u,u
COc1ccc(/C=C2\SC(=O)N(CCCC(=O)Nc3cc(Cl)ccc3C(=O)O)C2=O)cc1,x,x,-7%,-93*,-6%,x
Cc1cnc(-c2nc3ccccc3n2C(C(=O)NC(C)(C)C)c2ccncc2)cn1 (centres undefined),x,x,x,171,x,x
CCCCNc1c(-c2cccc(SC3CCCCC3)c2)nc2ccc(Cl)cn12,10µM*,u,-6%,-2,-4%,-5%
CC(CCN1C(Nc2ccccc2)=NC[C@@H]1Cc1ccccc1)c1ccccc1 (some centres undefined),u,u,-6%,-61*,-11%,2%
CC(=O)N(Cc1c(C)nn(-c2ccccc2)c1Cl)c1ccc(Cl)cc1,u,u,9%,-27,u,2%
COc1cccc(CNC(=O)c2ccc(CS(=O)(=O)Cc3ccc(C)cc3)o2)c1,-11%,u,-3%,-3,6%,-7%
COc1ccccc1NC(=S)N(Cc1ccccn1)Cc1ccccc1Cl,-77%,-9%,-5%,-63*,12%,18%
Cc1ccc2ncc3c(-c4ccc(F)cc4)nn(CC(=O)Nc4ccccc4C)c3c2c1,x,x,x,21,x,5%
Cc1nc2cc(C(=O)N3CCc4ccccc43)ccc2n1-c1ccc(F)c(F)c1,-3%,38%,-2%,9,-3%,-1%
Cc1ccc(CNC(=O)C2CC(c3cccc([N+](=O)[O-])c3)=NO2)o1 (centres undefined),18%,10%,-10%,6,1%,32µM*
COc1ccc(CCNC(=O)c2cc(C3CC3)nc3c2cnn3C(C)C)cc1OC,u,2.3µM*,-3%,0,u,-3%
CCC(CO)Oc1cc(NCc2cccc(C)c2)c2ncn(C(C)C)c2c1 (centres undefined),x,x,7%,-76*,u,x
